# Experimental data published in PubChem BioAssay (Tox21).
# Records with an inconclusive call do not appear. A call without a number means that no potency is given here. Active and inactive are the calls of the source. Unless noted, calls follow the shape of the dose curve; as a rule, active = well fitted curve in the direction sought with a large enough effect in the repeat runs; inconclusive = weak or mixed curves; inactive = no such curve, though single readings can be large; an effect the other way counts as inactive or inconclusive.
# Legend:
# [1] = target: Aryl hydrocarbon receptor (Homo sapiens) (UniProt P35869); assay: qHTS assay to identify small molecule that activate the aryl hydrocarbon receptor (AhR) signaling pathway (AID 743085); also: nearly all actives have a fitted effect of over 15% in size; also: potency is read from the fitted curve at half-maximal effect;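 as to activation: HG2L7.5c1 human HepG2 liver cells with stably integrated DRE-driven firefly reporter; series mostly up to about 70 µM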
# Chain of Aryl hydrocarbon receptor (Homo sapiens) (P35869 whole entry, looked up): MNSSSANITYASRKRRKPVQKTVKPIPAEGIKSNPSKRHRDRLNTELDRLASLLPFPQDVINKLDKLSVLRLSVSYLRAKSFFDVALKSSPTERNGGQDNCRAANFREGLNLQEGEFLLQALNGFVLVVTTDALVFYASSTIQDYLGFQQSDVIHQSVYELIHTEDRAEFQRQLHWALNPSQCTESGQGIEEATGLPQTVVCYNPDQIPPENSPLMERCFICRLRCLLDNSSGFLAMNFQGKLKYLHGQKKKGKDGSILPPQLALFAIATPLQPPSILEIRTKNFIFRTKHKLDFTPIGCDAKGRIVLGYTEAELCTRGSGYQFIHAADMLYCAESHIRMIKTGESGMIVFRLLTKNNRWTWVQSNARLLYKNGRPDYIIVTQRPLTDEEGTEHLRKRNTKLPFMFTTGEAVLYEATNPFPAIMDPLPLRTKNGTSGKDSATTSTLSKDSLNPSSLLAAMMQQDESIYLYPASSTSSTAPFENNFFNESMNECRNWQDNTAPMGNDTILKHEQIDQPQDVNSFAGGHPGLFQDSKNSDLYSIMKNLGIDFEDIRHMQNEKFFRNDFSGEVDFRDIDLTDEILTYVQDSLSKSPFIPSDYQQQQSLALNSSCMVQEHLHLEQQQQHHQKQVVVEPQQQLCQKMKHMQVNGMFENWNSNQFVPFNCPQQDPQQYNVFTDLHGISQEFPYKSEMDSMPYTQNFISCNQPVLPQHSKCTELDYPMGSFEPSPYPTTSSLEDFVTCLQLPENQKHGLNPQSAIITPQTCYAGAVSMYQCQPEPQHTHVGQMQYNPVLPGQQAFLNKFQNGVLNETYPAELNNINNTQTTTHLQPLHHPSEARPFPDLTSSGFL
# Outline: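 Cell line HG2L7.5c1 (human hepatoma, 20× DRE-luc). Plated, 5 h 37C, compound/DMSO added, 24 h 37C. CellTiter-Fluor 30 min 37C → fluorescence; then ONE-Glo 30 min RT → luminescence.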
# [2] = qHTS assay to identify small molecule that activate the aryl hydrocarbon receptor (AhR) signaling pathway - cell viability counter screen (AID 743086);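 also: HepG2 liver cells carrying the AhR DRE luciferase reporter; series mostly up to about 70 µM; nearly all actives have a fitted effect of over 45% in size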
# Outline: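 Cytotoxicity counter screen: CellTiter-Fluor signal (30 min, 37 C) in 4000 HepG2 cells/well carrying the DRE-luciferase reporter, following 24 h compound exposure at 37 C.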
# [3] = qHTS assay to identify small molecule antagonists of the peroxisome proliferator-activated receptor gamma (PPARg) signaling pathway - cell viability counter screen (AID 743194); also: nearly all actives have a fitted effect of over 55% in size
# Outline: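 Viability was measured as CellTiter-Glo luminescence in GeneBLAzer PPARg UAS-bla HEK293H cells. These cells had been exposed 17 h at 37 C to compounds together with rosiglitazone at 50 nM final, with the beta-lactamase readout taken in the same wells.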
# [4] = qHTS assay for small molecule agonists of the antioxidant response element (ARE) signaling pathway (AID 743202; active = well fitted activation curve with a large enough effect in the signal ratio in the repeat runs, not every such curve was filed as active; the % refers to the signal ratio)
# Outline: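 Beta-lactamase reporter activity, read as fluorescence intensity, reflects ARE/Nrf2 pathway induction in HepG2 cells after 16 h compound exposure at 37 C; substrate loading was 2 h at room temperature.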
# [5] = qHTS assay for small molecule agonists of the antioxidant response element (ARE) signaling pathway - cell viability counter screen (AID 743203; calls by dose curve; also: nearly all actives have a fitted effect of over 55% in size)
# Outline: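 Luminescence read-out (CellTiter-Glo, 30 min at room temperature) measured cell viability in the same wells as the ARE beta-lactamase reporter. HepG2 ARE-bla cells were treated with compounds for 16 hrs at 37C/5% CO2.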
# [6] = qHTS assay for small molecule activators of the heat shock response signaling pathway - cell viability counter screen (AID 743209); also: nearly all actives have a fitted effect of over 50% in size
# Outline: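 HSE-bla HeLa; 1500 cells/well; overnight 37 C, 5% CO2; compound 5 h 37 C; LiveBLAzer B/G substrate 2.5 h RT; CellTiter-Glo 30 min RT; luminescence.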
# [7] = qHTS assay to identify small molecule agonists of the farnesoid-X-receptor (FXR) signaling pathway - cell viability counter screen (AID 743218); also: nearly all actives have a fitted effect of over 45% in size
# Outline: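 Luminescence from CellTiter-Glo, read after 30 min at RT, reports viability of GeneBLAzer FXR-UAS-bla HEK 293T cells treated 16 h with compounds in the wells used for the beta-lactamase reporter.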
# [8] = qHTS assay to identify small molecule antagonists of the farnesoid-X-receptor (FXR) signaling pathway - cell viability counter screen (AID 743221; active = well fitted cell-killing curve with a large enough effect in the repeat runs, not every such curve was filed as active; also: nearly all actives have a fitted effect of over 50% in size)
# Outline: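 Luminescence from CellTiter-Glo measures cytotoxicity in GeneBLAzer FXR-UAS-bla HEK 293T cells. Cells were exposed to compounds with 50 uM chenodeoxycholic acid (final) for 16 h at 37 C, in wells also used for the reporter readout.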
# [9] = target: Vitamin D3 receptor (Homo sapiens) (UniProt P11473); assay: qHTS assay to identify small molecule agonists of the vitamin D receptor (VDR) signaling pathway (AID 743222; calls by dose curve)
# Chain of Vitamin D3 receptor (Homo sapiens) (P11473 whole entry, looked up): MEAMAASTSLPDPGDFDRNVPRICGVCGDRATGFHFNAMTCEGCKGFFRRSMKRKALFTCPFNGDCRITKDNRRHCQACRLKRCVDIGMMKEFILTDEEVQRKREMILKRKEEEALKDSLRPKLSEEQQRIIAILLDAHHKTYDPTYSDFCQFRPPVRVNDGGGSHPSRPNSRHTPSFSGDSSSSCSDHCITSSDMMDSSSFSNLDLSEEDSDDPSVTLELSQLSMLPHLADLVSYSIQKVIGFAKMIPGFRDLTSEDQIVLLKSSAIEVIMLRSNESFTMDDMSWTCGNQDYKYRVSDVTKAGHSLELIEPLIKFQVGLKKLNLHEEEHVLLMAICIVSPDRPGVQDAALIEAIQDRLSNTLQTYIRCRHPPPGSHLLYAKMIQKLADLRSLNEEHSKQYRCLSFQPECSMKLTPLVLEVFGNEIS
# Outline: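 Beta-lactamase reporter readout (LiveBLAzer B/G FRET, 2 h RT) in VDR-bla cells after 16 h compound treatment at 37C, 5% CO2; cells pre-incubated 4 h before pin transfer of DMSO solutions.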
# [10] = target: Vitamin D3 receptor (Homo sapiens) (UniProt P11473); assay: qHTS assay to identify small molecule antagonists of the vitamin D receptor (VDR) signaling pathway (AID 743223; active = well fitted inhibition curve with a large enough effect in the signal ratio in the repeat runs, not every such curve was filed as active; the % refers to the signal ratio)
# Outline: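 Antagonist mode uses 1alpha,25-dihydroxyvitamin D3 at 3 nM final as stimulus. VDR-bla cells receive compounds in DMSO, incubate 16 h at 37C, then a beta-lactamase FRET substrate for 2 h at room temperature before fluorescence measurement.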
# [11] = qHTS assay for small molecule activators of the heat shock response signaling pathway (AID 743210; active = well fitted activation curve with a large enough effect in the signal ratio in the repeat runs, with a control signal flat, not every such curve was filed as active; the % refers to the signal ratio;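 also: HeLa cells with beta-lactamase reporter driven by heat shock elements; series mostly up to about 63 µM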)
# Outline: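 Fluorescence from a cleaved B/G FRET substrate (2.5 h, room temp) reports HSE-driven beta-lactamase in HeLa cells treated 5 h at 37 C with DMSO-dissolved compounds.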
# [12] = qHTS assay to identify small molecule agonists of the peroxisome proliferator-activated receptor delta (PPARd) signaling pathway - cell viability counter screen (AID 743211); also: nearly all actives have a fitted effect of over 55% in size
# Outline: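 HEK293H PPARd-bla, 3000 cells/well; 5 h preincubation 37C/5% CO2; cpd in DMSO, 17 h 37C; B/G FRET substrate 2 h RT; CellTiter-Glo 30 min RT, luminescence.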
# [13] = qHTS assay to identify small molecule antagonists of the peroxisome proliferator-activated receptor delta (PPARd) signaling pathway - cell viability counter screen (AID 743213); also: nearly all actives have a fitted effect of over 50% in size
# Outline: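 PPARd-bla HEK293H cells were treated with compounds plus agonist L165041 (300 nM final) for 17 h at 37 C. Viability was then read in the same wells by CellTiter-Glo luminescence after 30 min at room temperature.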
# [14] = qHTS assay to identify small molecule agonists of the vitamin D receptor (VDR) signaling pathway - cell viability counter screen (AID 743224); also: series mostly up to about 63 µM; nearly all actives have a fitted effect of over 50% in size
# Outline: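 Cytotoxicity counter screen: VDR-bla cells, 16 h compound exposure at 37C, 5% CO2; CellTiter-Glo luminescence, 30 min RT, same wells as bla read.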
# [15] = target: Peroxisome proliferator-activated receptor gamma (Homo sapiens) (UniProt P37231); assay: qHTS assay to identify small molecule agonists of the peroxisome proliferator-activated receptor gamma (PPARg) signaling pathway (AID 743094; active = well fitted activation curve with a large enough effect in the signal ratio in the repeat runs, not every such curve was filed as active; the % refers to the signal ratio)
# Chain of Peroxisome proliferator-activated receptor gamma (Homo sapiens) (P37231 whole entry, looked up): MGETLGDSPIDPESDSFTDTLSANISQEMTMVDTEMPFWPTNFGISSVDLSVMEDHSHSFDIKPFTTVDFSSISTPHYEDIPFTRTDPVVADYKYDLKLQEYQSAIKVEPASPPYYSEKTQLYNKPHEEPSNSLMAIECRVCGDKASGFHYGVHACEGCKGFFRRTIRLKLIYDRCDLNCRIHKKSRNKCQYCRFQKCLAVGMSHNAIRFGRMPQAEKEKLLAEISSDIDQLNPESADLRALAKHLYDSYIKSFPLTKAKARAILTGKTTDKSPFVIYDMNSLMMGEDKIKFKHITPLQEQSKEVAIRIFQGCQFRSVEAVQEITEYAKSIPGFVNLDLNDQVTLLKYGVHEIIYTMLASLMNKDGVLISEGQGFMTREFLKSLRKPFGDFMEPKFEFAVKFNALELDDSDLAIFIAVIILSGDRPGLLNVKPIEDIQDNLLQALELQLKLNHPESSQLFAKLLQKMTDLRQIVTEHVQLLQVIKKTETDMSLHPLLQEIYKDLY
# Outline: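 HEK293H PPARg-bla cells, 5 h settle at 37C/5% CO2; compound (DMSO) 17 h, 37C; B/G FRET substrate 1 h RT; fluorescence intensity read-out. qHTS format.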
# [16] = target: Peroxisome proliferator-activated receptor delta (Homo sapiens) (UniProt Q03181); assay: qHTS assay to identify small molecule antagonists of the peroxisome proliferator-activated receptor delta (PPARd) signaling pathway (AID 743215; active = well fitted inhibition curve with a large enough effect in the signal ratio in the repeat runs, not every such curve was filed as active; the % refers to the signal ratio;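 also: cells stimulated with agonist L165041 at 300 nM final during compound exposure; series mostly up to about 62 µM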)
# Chain of Peroxisome proliferator-activated receptor delta (Homo sapiens) (Q03181 whole entry, looked up): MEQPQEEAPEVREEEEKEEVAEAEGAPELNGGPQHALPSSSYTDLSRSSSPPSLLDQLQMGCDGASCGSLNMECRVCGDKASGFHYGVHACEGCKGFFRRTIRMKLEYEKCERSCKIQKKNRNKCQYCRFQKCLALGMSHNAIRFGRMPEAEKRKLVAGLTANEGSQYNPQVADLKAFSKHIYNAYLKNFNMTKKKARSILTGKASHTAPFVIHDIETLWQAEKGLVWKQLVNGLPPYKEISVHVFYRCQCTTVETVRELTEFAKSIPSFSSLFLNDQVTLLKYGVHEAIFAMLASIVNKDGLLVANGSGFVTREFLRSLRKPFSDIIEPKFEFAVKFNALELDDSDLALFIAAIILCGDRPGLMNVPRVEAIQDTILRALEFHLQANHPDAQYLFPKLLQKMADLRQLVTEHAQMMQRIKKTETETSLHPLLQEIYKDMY
# Outline: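 HEK293H GeneBLAzer PPARd UAS-bla reporter cells; cpd + L165041 300 nM final, 17 h 37 C; LiveBLAzer B/G FRET substrate 2 h RT; fluorescence intensity read-out. Antagonist mode.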
# [17] = target: Bile acid receptor (Homo sapiens) (UniProt Q96RI1); assay: qHTS assay to identify small molecule agonists of the farnesoid-X-receptor (FXR) signaling pathway (AID 743220; active = well fitted activation curve with a large enough effect in the signal ratio in the repeat runs, not every such curve was filed as active; the % refers to the signal ratio)
# Chain of Bile acid receptor (Homo sapiens) (Q96RI1 whole entry, looked up): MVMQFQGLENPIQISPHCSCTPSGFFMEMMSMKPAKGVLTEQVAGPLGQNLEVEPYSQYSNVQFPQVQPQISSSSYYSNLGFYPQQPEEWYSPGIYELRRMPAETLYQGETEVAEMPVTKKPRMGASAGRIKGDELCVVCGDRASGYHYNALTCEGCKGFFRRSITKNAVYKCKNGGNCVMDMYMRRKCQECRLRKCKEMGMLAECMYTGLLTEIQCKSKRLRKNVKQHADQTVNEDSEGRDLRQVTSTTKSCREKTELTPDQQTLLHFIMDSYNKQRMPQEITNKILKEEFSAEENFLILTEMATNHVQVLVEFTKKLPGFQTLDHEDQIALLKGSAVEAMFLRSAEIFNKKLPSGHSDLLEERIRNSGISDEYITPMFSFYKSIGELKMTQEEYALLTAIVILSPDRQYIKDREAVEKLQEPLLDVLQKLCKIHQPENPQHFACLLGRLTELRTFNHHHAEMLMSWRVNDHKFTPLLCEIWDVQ
# Outline: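 FXR-UAS-bla HEK 293T cells carrying a UAS-driven beta-lactamase reporter were plated for 5 h at 37C/5% CO2, then exposed to DMSO-dissolved Tox21 10K compounds for 16 h at 37C. A LiveBLAzer B/G FRET substrate was loaded for 2 h at room temperature before fluorescence reading.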
# [18] = target: Peroxisome proliferator-activated receptor delta (Homo sapiens) (UniProt Q03181); assay: qHTS assay to identify small molecule agonists of the peroxisome proliferator-activated receptor delta (PPARd) signaling pathway (AID 743212; calls by dose curve)
# Outline: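 Steps: seed PPARd-bla HEK293H cells; incubate 5 h, 37 C, 5% CO2; add compounds in DMSO; incubate, 37 C; add LiveBLAzer B/G FRET substrate; hold 2 h at room temperature; measure fluorescence.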
# [19] = target: Bile acid receptor (Homo sapiens) (UniProt Q96RI1); assay: qHTS assay to identify small molecule antagonists of the farnesoid-X-receptor (FXR) signaling pathway (AID 743217; active = well fitted inhibition curve with a large enough effect in the signal ratio in the repeat runs, not every such curve was filed as active; the % refers to the signal ratio)
# Outline: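 Read-out: beta-lactamase FRET fluorescence (LiveBLAzer B/G substrate, 2 h, room temperature) in GeneBLAzer FXR-UAS-bla HEK 293T cells. Compounds were co-dosed with 50 uM chenodeoxycholic acid (final) and incubated 16 h at 37 °C.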
SMILES,Potency [1],outcome [2],Potency [3],Potency [4],Potency [5],outcome [6],Potency [7],outcome [8],outcome [9],outcome [10],Potency [11],Potency [12],Potency [13],Potency [14],Potency [15],outcome [16],outcome [17],outcome [18],outcome [19]
O=C(O)c1ccccc1Nc1cc(Cl)ccc1C(=O)O,inactive,inactive,inactive,inactive,inactive,inactive,inactive,inactive,inactive,inactive,–,–,–,–,–,–,–,–,–
C=O,inactive,inactive,inactive,inactive,inactive,inactive,inactive,inactive,inactive,inactive,inactive,inactive,inactive,inactive,–,–,–,–,–
C=CC(C)(O)CC/C=C(\C)CCC=C(C)C (stereo not given),inactive,inactive,inactive,–,–,–,inactive,inactive,–,–,inactive,inactive,inactive,inactive,inactive,inactive,inactive,–,–
C=CCc1cc(OC)c(O)c(C(=O)NCCO)c1,inactive,inactive,–,–,inactive,inactive,inactive,inactive,inactive,inactive,inactive,inactive,inactive,–,inactive,–,inactive,–,–
NCCCN1CCN(CCCN)CC1,inactive,inactive,inactive,inactive,inactive,inactive,inactive,inactive,inactive,inactive,inactive,inactive,inactive,–,–,inactive,–,inactive,–
CCCCCOc1ccc(C2SC(=O)NC2=O)cc1OCC (stereo not given),29.8 µM (active),inactive,inactive,inactive,inactive,inactive,inactive,inactive,–,inactive,inactive,inactive,inactive,–,–,–,–,–,–
OCc1c2ccccc2cc2ccccc12,inactive,inactive,inactive,–,inactive,–,inactive,inactive,–,inactive,inactive,inactive,inactive,–,inactive,–,–,–,–
ClC(Cl)Cl,inactive,inactive,inactive,inactive,–,inactive,inactive,inactive,–,inactive,inactive,inactive,inactive,–,–,–,inactive,–,inactive
Cc1ccsc1C(=CCCN1CCC[C@@H](C(=O)O)C1)c1sccc1C,inactive,inactive,inactive,–,inactive,inactive,inactive,inactive,–,–,–,inactive,inactive,inactive,inactive,inactive,–,inactive,–
CCN(CC)CC1CCCCN1CC(=O)N1c2ccccc2C(=O)Nc2cccnc21 (stereo not given),inactive,inactive,inactive,inactive,–,inactive,inactive,inactive,inactive,inactive,–,inactive,inactive,–,inactive,–,inactive,inactive,inactive
CCN1CC(CCN2CCOCC2)C(c2ccccc2)(c2ccccc2)C1=O (stereo not given),inactive,inactive,inactive,–,inactive,–,inactive,inactive,inactive,–,inactive,inactive,inactive,inactive,inactive,–,inactive,–,inactive
CCOC(=O)c1ccccc1O,inactive,inactive,inactive,–,inactive,inactive,inactive,inactive,inactive,inactive,inactive,inactive,inactive,inactive,inactive,–,–,inactive,–
CC(C)(CO)[C@@H](O)C(=O)NCCC(=O)O,inactive,inactive,inactive,–,inactive,inactive,inactive,inactive,–,inactive,inactive,inactive,inactive,inactive,inactive,inactive,–,–,–
CCN(CC)C(=O)N(CC)CC,inactive,inactive,–,–,inactive,inactive,–,inactive,inactive,inactive,inactive,inactive,inactive,inactive,inactive,–,inactive,inactive,–
COc1ccc(Nc2ccc(OC)cc2)cc1,inactive,inactive,inactive,inactive,–,inactive,inactive,inactive,–,inactive,inactive,inactive,–,–,inactive,–,inactive,–,–
CC1(C)C(=O)N(Cl)C(=O)N1Br,inactive,inactive,inactive,–,inactive,inactive,inactive,inactive,–,–,inactive,inactive,inactive,inactive,inactive,–,inactive,–,inactive
CC1(C)S[C@@H]2[C@H](NC(=O)C(C(=O)O)c3ccccc3)C(=O)N2[C@H]1C(=O)O (stereo not given in full),inactive,inactive,inactive,–,–,–,inactive,inactive,inactive,inactive,inactive,inactive,inactive,–,inactive,inactive,–,inactive,inactive
O=C(CC(=O)C(F)(F)F)c1ccccc1,inactive,inactive,inactive,inactive,inactive,inactive,inactive,inactive,inactive,inactive,–,inactive,inactive,inactive,–,inactive,–,inactive,–
